Here are results for one compound from PubChem BioAssay AID937 (National Center for Advancing Translational Sciences (NCATS), 2007).

The other results are listed elsewhere or left out. Records with an inconclusive call do not appear. Active and inactive are the calls of the source. The call rests on the fitted dose curve.

The target of this test is Alpha-synuclein (Homo sapiens) (UniProt P37840). The experiment in a line: Alpha-synuclein ThS binding assay. Conditions: recombinant alpha-synuclein fibrils, ThS fluorescence displacement. As for the experimental part: NIH Molecular Libraries Screening Centers Network [MLSCN] NIH Chemical Genomics Center [NCGC] MLSCN Grant: 1 X01 MH079825-01 Assay Provider: Jeffrey A. Kuret, Ohio State University NCGC Assay Overview: Lewy body disease is characterized by the appearance of lesions containing alpha-synuclein. The protein components in these lesions can be induced to form filaments under experimentally tractable times when incubated in vitro with anionic inducers such as alkyl sulfate detergents or fatty acids. […] Here we describe the in vitro fibrillization of alpha-synuclein. Alpha-synuclein was induced to form filaments by incubation overnight at 37 C in the presence of arachidonic acid. A commonly used fluorescent probe for cross#nbeta-sheet structure, Thioflavin S (ThS), was also added to the reactions. […] Small molecules capable of ThS displacement or antagonizing fibrillization result in a decrease in ThS fluorescence, allowing determination of binding affinities for molecules screened.
NCGC Assay Protocol Summary The assay was performed in 96-well round bottom opaque plates (VWR, West Chester, PA) in 100 uL final volume. […] Fluorescence (ex = 440 nm; em = 485 nm) was measured after brief shaking (10 s) in a FlexStation plate reader (Molecular Devices, Sunnyvale, CA) operated at sensitivity 10, automatic PMT. […]
For the compound `O=C(CCCCn1c(=O)[nH]c2ccccc2c1=O)NCc1ccc2c(c1)OCO2`, the result was inactive.
